Assay outcomes (PubChem BioAssay)
Sampled rows, rich in hits. Any-hit rate of the full collection: about 19%.
DT40 TDP1 no CPT – qHTS for Inhibitors of human tyrosyl-DNA phosphodiesterase 1 (TDP1): qHTS in cells in absence of CPT; DT40 Tdp1-/- hTDP1 cells, no CPT, ATP luminescence, 48 h; Potency, µM (highest dose often 46.2 µM), for the others: top-dose activity change, negative = growth inhibition, usual class: inhibitors; actives 15% (n = 420,000); also: potency is read from the fitted curve at half-maximal effect; nearly all actives have a fitted effect of over 55% in size
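Readout: luminescence from CellTiter-Glo after 30 min in the dark at RT. Cells: DT40 Tdp1-/- with stable hTDP1, 400/well. Exposure: compounds alone, ≥48 hr, 37 °C.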
HT1080 IDH1KD tx – HT-1080 IDH1 knockdown cell toxicity (counter line) | actives 2% (n = 360,000) | Potency, µM (top dose mostly 46.1 µM), for the others: at the top dose activity, negative = toxicity, most hits filed as cytotoxic | HT-1080 IDH1 knockdown viability, ATP luminescence, 48 h;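 also: potency is read from the fitted curve at half-maximal effect; 0% = DMSO wells and -100% = cell-free medium wells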
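Viability of IDH1-knockdown HT-1080 fibrosarcoma cells was assessed by CellTiter-Glo after 48 h at 37 °C with titrated compound; concentration-effect curves were classified by fit quality and response size.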
TDP1 cell CPT – growth inhibition of DT40 Tdp1-/-;hTDP1 cells with camptothecin (screen for TDP1 inhibitors) | chicken DT40 Tdp1-/-;hTDP1 cells + 20 nM CPT, ATP luminescence, 48 h | Potency, µM (top dose mostly 46.2 µM), for the others: at the highest dose activity change, negative = growth inhibition, usual class: inhibitors | actives 12% (n = 420,000); also: potency is read from the fitted curve at half-maximal effect; nearly all actives have a fitted effect of over 55% in size
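Chicken DT40 Tdp1-/- cells complemented with human TDP1, 400 cells/well, exposed to compounds plus 20 nM camptothecin for at least 48 h at 37 C; viability read as ATP content by CellTiter-Glo luminescence.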
HT1080NT lethal – kills 2HG-producing HT-1080-NT fibrosarcoma cells | Potency, µM (highest dose often 46.1 µM), inactives show at the highest dose activity, negative = less viability, most hits filed as cytotoxic | AID 686970 | HT-1080-NT fibrosarcoma viability, CellTiter-Glo ATP luminescence, 48 h | actives 1.6% (n = 360,000);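 also: NT is the 2HG producing partner of a matched IDH1 knockdown line; potency is read from the fitted curve at half-maximal effect; 0% = DMSO-treated cells and -100% = media-only wells without cells; nearly all actives have a fitted effect of over 55% in size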
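HT-1080-NT; 750 cells/well; 5% FBS RPMI; 48 h compound, 37 degrees C; CellTiter-Glo luminescence; curve fitting and curve-class assignment.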
ELG1 repair inh – inhibitors of ELG1-dependent DNA repair in HEK293T cells | HEK293T ELG1-luciferase reporter, luminescence, 16 h; DNA damage induced by 5-fluorouridine | Potency, µM (doses to about 46.1 µM), without a hit: at the highest dose activity change, negative = inhibition, hits mostly inhibitors | actives 2.3% (n = 330,000) | AID 504467; also: potency is read from the fitted curve at half-maximal effect; nearly all actives have a fitted effect of over 55% in size
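Overnight (16 hr) co-exposure of 2,000 cells/well to 5-fluorouridine and compound at 37 °C preceded detection. Luciferase was quantified via ONE-Glo luminescence; loss of signal denotes inhibition.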
IL1B secr inh – blocks inflammasome-driven IL-1 beta release; THP-1 LPS/ATP IL-1B secretion, AlphaLISA, 16 h; active compounds read low; AID 743279; activity change, % at 57.5 µM; actives 4.7% (n = 360,000); in the data active = activity change below about -50%; inconclusive = mostly about -30% to -49%
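Secreted IL-1B measured by AlphaLISA bead assay after 16 h compound exposure of THP-1 cells; compounds (final up to 57.5 uM) added 1 h before LPS (250 ng/mL) and ATP (1.25 mM) stimulation; lower signal means less secretion.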
Starred values were filed as active, the others as inactive; ? = inconclusive; . = not tested or not shown; [ ] = remark or other dose. Unless noted, calls follow the shape of the dose curve; as a rule, active = well fitted curve in the direction sought with a large enough effect; inconclusive = small, poorly fitted or top-dose-only effect, or another doubt; inactive = no such curve, though single readings can be large; an effect the other way counts as inactive or inconclusive. Unless noted, % is scaled to controls: 0 for no effect and ±100 for the full control effect.

SMILES	DT40 TDP1 no CPT	HT1080 IDH1KD tx	TDP1 cell CPT	HT1080NT lethal	ELG1 repair inh	IL1B secr inh
COc1ccccc1/C=C/c1ccc2ccccc2n1	16µM*	.	?	.	.	.
CC(C)c1ccc(NC(=O)c2cccnc2)cc1	-17%	0%[9.24 µM]	-28%	-25%	?	22
c1ccc(-c2nc(N3CCCCCC3)c3ccccc3n2)nc1	2.3µM*	?	2.1µM*	-28%	2.6µM*	-84*
CCOc1ccccc1C(=O)Nc1ccc2nc(N(CC)CC)cc(C)c2c1	21µM*	.	21µM*	.	.	.
C/C(CC(=O)Nc1ccccn1)=N\NC(=O)c1ccccc1O	16µM*	9.2µM*	4.1µM*	21µM*	?	145
C[C@]12C(=O)N(c3ccccc3)C(=O)N1[C@H]1c3ccccc3OC[C@@H]1[C@H]2c1ccccc1	?	0%	?	0%	-7%	-3
Cc1nn(-c2ccc3nnc(C)n3n2)c(C)c1CCC(=O)Nc1ccc(OC(F)(F)F)cc1	23µM*	.	12µM*	.	.	.
C[C@@H](CN1C2=NC[C@H](Cc3ccccc3)N2C[C@H]1Cc1ccc(O)cc1)NC(=O)CCC1CCCCC1	12µM*	?	7.3µM*	?	8%	?
CC(=O)Nc1ccc(/C(C)=N/Nc2nc(Nc3cccc4ccccc34)nc(N3CCOCC3)n2)cc1	21µM*	?	21µM*	?	7.3µM*	-28
CCC(CC)C(=O)N(C)c1c(C)nc2c(OCc3ccccc3C)cccn12	7.3µM*	?	6.5µM*	-13%	.	0
COC(=O)CC(c1ccc(OC)c(OC)c1)c1ccc(OC)c(OC)c1	-17%	8%	-4%	1%	-15%	21
COc1cccc(/C=N/NC(=O)CNC(=O)C(c2ccccc2)c2ccccc2)c1O	5.8µM*	?	7.3µM*	?	-29%	77
COc1ccccc1N(C)S(=O)(=O)c1ccc(Cl)c(C(=O)NCc2cccnc2)c1	?	2%	?	5%	7%	7
CC(=O)Nc1ccc2c3c(cccc13)CC2	-20%	-5%	-46%	-5%	.	0
CC(C)Oc1cccc(C(=O)C2CCCN(C(=O)c3cc(C(F)(F)F)[nH]n3)C2)c1 (stereo not drawn)	?	-15%	?	0%	-3%	-54*
c1ccc(CCCN2CCN(c3ccccc3)CC2)cc1	-7%	4%	13%	-1%	4%	8
Cc1cnc(CNc2ncnc3ccc(-c4ccccc4C#N)cc23)cn1	-23%	.	-5%	.	.	.
CCOC(=O)c1ccc(N2CCN(c3cc(C)ccc3C)CC2)c(N)c1	16µM*	-1%	15µM*	1%	0%	-13
CCc1ccccc1NC(=O)C1CCN(S(=O)(=O)c2ccc3c(c2)N(C(C)=O)CCO3)CC1	12%	-1%	-8%	-3%	1%	31
COc1ccccc1NC(=O)COC(=O)CC(C)(C)CC1=NS(=O)(=O)c2ccccc2N1	?	-11%	23µM*	-3%	?	-4
CC(C)n1cnnc1SCC(=O)NNC(=O)COc1ccc(Cl)cc1	4%	-13%	7%	-1%	0%	6
COCCNC(=O)CN1C(=O)NC(c2ccccc2)(c2ccccc2)C1=O	10%	-1%	-1%	-11%	18%	38
CC1CC(C)CN(C(=O)C(C)N2CCN(S(=O)(=O)c3ccc(Br)s3)CC2)C1 (stereo not drawn)	?	2%	?	3%	-28%	-59*
Cc1cc(C)cc(N2C(=O)CSC23C(=O)N(CC(=O)NC2CCCCC2)c2ccccc23)c1 (stereo not drawn)	?	.	21µM*	.	.	.
O=C(CN1C(=O)C2(SCC(=O)N2c2ccc(F)cc2)c2ccccc21)NC1CCCCC1 (stereo not drawn)	-21%	.	-23%	.	.	.
SMILES	DT40 TDP1 no CPT	HT1080 IDH1KD tx	TDP1 cell CPT	HT1080NT lethal	ELG1 repair inh	IL1B secr inh
O=C1c2oc3ccc(Cl)cc3c(=O)c2C(c2ccccn2)N1CCCN1CCOCC1 (stereo not drawn)	29µM*	7%	23µM*	6%	?	12
C=Cc1ccc(CSc2nc(-c3ccccc3C)nc3c2Cc2c(CO)cnc(C)c2O3)cc1	21µM*	.	?	.	.	.
CCS(=O)(=O)N1CCc2cc(C(=O)NCCc3ccc(OC)c(OC)c3)ccc21	-13%	.	-6%	.	.	.
CCOC(=O)c1ccc(OCCN2C[C@H](O)[C@@H](O)[C@H](O)[C@H]2CO)cc1	?	.	-3%	.	.	.
Cc1nc(-c2ccc(F)cc2)sc1CCNC(=O)c1ccc(C(C)(C)C)cc1	16µM*	.	15µM*	.	.	.
Cc1ccc2[nH]c3c(=O)n(CCN4CCNCC4)cnc3c2c1	-14%	-17%	-2%	-5%	10%	15
Cc1cc(N2CCOCC2)nc(SCC(=O)c2ccccc2)n1	-18%	8%	-12%	4%	?	13
CCS(=O)(=O)NCC(c1ccco1)N1CCN(c2ccc(OC)cc2)CC1 (stereo not drawn)	17%	.	12%	.	.	.
O=C(NCC1COc2ccccc2O1)c1cccc(S(=O)(=O)N2CCOCC2)c1 (stereo not drawn)	-21%	2%	?	6%	-7%	-5
CCn1cc(C(=O)Nc2cccc(NC(C)=O)c2)c2cc(OC)c(OC)cc2c1=O	?	15%	-14%	0%	?	-12
